# PubChem BioAssay (NCATS)
# “And” between values parts separate entries of the source, which are not always exact repeats. Equal values may be shown once. Unmarked numbers belong to inactive results. Records with an inconclusive call do not appear. Where a call stands in place of a potency, no number is given. The source made the active and inactive calls. Unless noted, the call rests on the fitted dose curve; in most records, active means well fitted curve in the direction sought with a large enough effect; inconclusive means small, poorly fitted or top-dose-only effect, or another doubt; inactive means no such curve, though single readings can be large; an effect the other way counts as inactive or inconclusive.
# Legend:
# [1] = Cell Viability - Hek293 (AID 427;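 active means compounds whose dose-response curve shows a full or clear partial loss of cell viability, called from curve shape rather than a numeric limit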;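 further: potency means the concentration at half of the fitted maximal effect; cells exposed to compound for 40 hours at 37 °C before reading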); conditions: qHTS
# Outline: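 qHTS, human embryonic kidney (adenovirus-transformed) cells; 40 hr cpd, 37 °C; CellTiter-Glo ATP luminescence. Norm: DMSO = 0, 100 uM tamoxifen = 100% inhibition. Hill-fit AC50.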
# [2] = Cell Viability - HepG2 (AID 433; calls by dose curve;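 further: potency means the concentration at half of the fitted maximal effect; cells exposed to compound for 40 hours; potency for ATP loss meaning cytotoxicity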); conditions: qHTS
# Outline: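 HepG2 cells, 1500 per well, treated 40 hr at 37 °C in complete medium; viability from intracellular ATP by CellTiter-Glo luminescence. Normalized to DMSO and 100 uM tamoxifen; AC50 from Hill fit of qHTS concentration-response.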
# [3] = Cell Viability - H-4-II-E (AID 543); conditions: H-4-II-E rat hepatoma viability; series mostly up to 92.2 µM;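 further: cells exposed to compound for 40 hours; nearly all actives have a fitted effect of over 35% in size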; further: potency means the concentration at half of the fitted maximal effect
# Outline: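 CellTiter-Glo luminescence (intracellular ATP) measured after 40 h compound exposure at 37 °C in H-4-II-E rat hepatoma cells seeded at 1500/well. Values are AC50s fitted with the standard Hill equation.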
# [4] = Cell Viability - SH-SY5Y (AID 544); conditions: SH-SY5Y neuroblastoma cell viability; series mostly up to 92.2 µM;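 further: cells exposed to compound for 40 hours; nearly all actives have a fitted effect of over 55% in size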; further: potency means the concentration at half of the fitted maximal effect
# Outline: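 Cytotoxicity measured via ATP-dependent luciferase luminescence (CellTiter-Glo) following 40 h, 37 °C exposure of 1500 SH-SY5Y cells per well. Concentration-response data were fitted with the standard Hill equation to give AC50.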
# [5] = Cellular Toxicity (caspase-3) SK-N-SH (AID 661); conditions: SK-N-SH caspase-3 activation, qHTS, DMSO as zero, staurosporine as full; series mostly up to 91.7 µM;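 further: cells exposed to compound for 16 hours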
# Outline: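 Caspase 3/7 activation was read by luminogenic substrate cleavage after 16 hour treatment of SK-N-SH cells. Signal was scaled between DMSO and 10 uM staurosporine, and concentration-response data were fitted with the Hill equation for AC50.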
# [6] = Cellular Toxicity (caspase-3) H-4-II-E (AID 663); conditions: H-4-II-E rat hepatoma; Potency: caspase-3 activation; series mostly up to 92.2 µM;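 further: cells exposed to compound for 16 hr before readout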
# Outline: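 Caspase 3/7 activation measured in H-4-II-E cells in complete culture medium after 16 hr treatment at 37 °C, using luciferase-coupled substrate readout; AC50 values come from Hill-equation fits of normalized concentration-response data.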
# [7] = Cellular Toxicity (caspase-3) N2a (AID 665); conditions: N2a cells, luminescence, normalized: DMSO 0%, 10 µM staurosporine 100%; series mostly up to 92.2 µM;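 further: compound exposure lasted 16 h at 37 °C before readout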
# Outline: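 Caspase-3/7 activation measured as luminescence from Caspase-Glo reagent (1 h, room temperature) after 16 h compound exposure of mouse N2a cells. AC50 values from Hill-equation concentration-response, scaled between DMSO and 10 uM staurosporine.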
# [8] = Cellular Toxicity (caspase-3) NIH 3T3 (AID 666); conditions: NIH 3T3 caspase-3 activation, apoptosis/toxicity, 0% DMSO, 100% is 100 µM tamoxifen; series mostly up to 92.2 µM;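 further: caspase signal read after 16 h compound exposure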
# Outline: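 Caspase-Glo 3/7 luminescence reported caspase activation in 1000 NIH 3T3 cells/well after 16 h compound exposure at 37 C. DMSO set basal and 100 uM tamoxifen set 100% stimulation; concentration-response modeled with the Hill equation for AC50.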
# [9] = MultiTox-Fluor Cytotoxicity Assay - LYMP1-001 - Dead Cells (AID 946); conditions: LYMP1-001 lymphoblastoid cells, dead-cell protease fluorescence; series mostly up to 92.2 µM; further: potency means the concentration at half of the fitted maximal effect
# Outline: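 Seed 2500 LYMP1-001 cells/well, incubate 5 hr at 37 C; add compound, 16 hr at 37 C; add MultiTox-Fluor reagent, 60 min RT; read dead-cell fluorescence Ex/Em=485/520. Normalize to DMSO and 15 uM tetraoctylammonium bromide.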
# [10] = Cell Viability - LYMP1-002 - Assay at 16 hr (AID 948); conditions: LYMP1-002 lymphoblastoid cell viability; series mostly up to 92.2 µM; further: potency means the concentration at half of the fitted maximal effect
# Outline: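 LYMP1-002 human lymphoblastoid cells, 2500/well, were treated with compounds for 16 hr at 37 C in complete medium. Viability was read as intracellular ATP by CellTiter-Glo luminescence, and AC50 was derived from a Hill fit to concentration-response data.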
# [11] = Cell Viability - LYMP1-003 - Assay at 40 hr (AID 964); conditions: LYMP1-003 lymphoblastoid viability; series mostly up to 92.2 µM; further: nearly all actives have a fitted effect of over 60% in size; further: potency means the concentration at half of the fitted maximal effect
# Outline: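 Viability is taken as cellular ATP, read by CellTiter-Glo luminescence after 40 h of compound exposure at 37 C. Cells: human lymphoblastoid line LYMP1-003 at 2500/well; AC50 values derived by Hill-equation fitting of concentration-response data.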
# [12] = Cell Viability - LYMP2-011 (AID 969); conditions: LYMP2-011 lymphoblastoid cells viability; series mostly up to 92.2 µM; further: nearly all actives have a fitted effect of over 60% in size; further: potency means the concentration at half of the fitted maximal effect
# Outline: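 Cytotoxicity qHTS with ATP content as read-out: lymphoblastoid cells (2500/well) exposed to compound for 24 h at 37 C, then luciferase luminescence measured. Concentration-response data fitted with the standard Hill equation to give AC50.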
# [13] = Cell Viability - LYMP2-013 (AID 970); conditions: LYMP2-013 lymphoblastoid cells viability; series mostly up to 92.2 µM; further: nearly all actives have a fitted effect of over 55% in size; further: potency means the concentration at half of the fitted maximal effect
# Outline: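 qHTS cytotoxicity: ATP-dependent luminescence (CellTiter-Glo, 30 min room temperature) read after 24 h compound exposure at 37 C of 2500 LYMP2-013 lymphoblastoid cells per well. Concentration-response fitted with Hill equation to give AC50.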
# [14] = Cell Viability - LYMP2-017 (AID 972); conditions: LYMP2-017 lymphoblastoid cell viability; series mostly up to 92.2 µM; further: nearly all actives have a fitted effect of over 55% in size; further: potency means the concentration at half of the fitted maximal effect
# Outline: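 CellTiter-Glo luminescence (cellular ATP, 30 min RT) measured cytotoxicity after 24 hr compound treatment at 37 C. Cells were a human lymphoblastoid line, LYMP2-017, plated at 2500/well and incubated 5 hr first; concentration-response fitted with Hill equation for AC50.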
# [15] = Cell Viability - LYMP2-007 (AID 979); conditions: LYMP2-007 lymphoblastoid cell viability; series mostly up to 92.2 µM;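 further: cells exposed to compound for 24 h before reading; nearly all actives have a fitted effect of over 60% in size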; further: potency means the concentration at half of the fitted maximal effect
# Outline: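 AC50 values come from Hill-equation fits of luminescent intracellular ATP (CellTiter-Glo, 30 min, room temperature) following 24 h compound exposure at 37 C. Cells: LYMP2-007 lymphoblastoid line, 2500 per well, in complete culture medium.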
# [16] = Cell Viability - LYMP2-010 (AID 981); conditions: LYMP2-010 lymphoblastoid cell viability, qHTS; series mostly up to 92.2 µM; further: nearly all actives have a fitted effect of over 55% in size; further: potency means the concentration at half of the fitted maximal effect
# Outline: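 CellTiter-Glo ATP luminescence measured cytotoxicity after 24 h compound exposure at 37 C. LYMP2-010 cells were seeded at 2500/well, with tetraoctylammonium bromide as control; concentration-response curves gave AC50 values by the Hill equation.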
# [17] = Cell Viability - LYMP2-012 (AID 982); conditions: LYMP2-012 lymphoblastoid cell viability qHTS; series mostly up to 92.2 µM; further: potency means the concentration at half of the fitted maximal effect
# [18] = Cell Viability - LYMP2-020 (AID 986); conditions: series mostly up to 92.2 µM; further: nearly all actives have a fitted effect of over 55% in size; further: potency means the concentration at half of the fitted maximal effect
# Outline: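 Cytotoxicity in qHTS format: luminescent ATP readout from CellTiter-Glo after 24 h compound exposure at 37 C in complete medium. LYMP2-020 lymphoblastoid cells were seeded at 2500/well; concentration-response data fitted to the Hill equation for AC50.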
# [19] = Cell Viability - LYMP2-022 (AID 987); conditions: LYMP2-022 lymphoblastoid cell viability; series mostly up to 92.2 µM; further: nearly all actives have a fitted effect of over 55% in size; further: potency means the concentration at half of the fitted maximal effect
# Outline: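 Cytotoxicity read as decreased cellular ATP (CellTiter-Glo luminescence, 30 min room temperature) after 24 hours compound exposure of 2500 lymphoblastoid LYMP2-022 cells/well at 37 C. Concentration-response data fitted with standard Hill equation for AC50.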
# [20] = Cell Viability - LYMP2-024 (AID 988); conditions: LYMP2-024 lymphoblastoid cell viability; series mostly up to 92.2 µM; further: nearly all actives have a fitted effect of over 60% in size; further: potency means the concentration at half of the fitted maximal effect
# Outline: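 Cytotoxicity was taken as a decrease in ATP (CellTiter-Glo luminescence) after 24 hr compound exposure at 37 C of LYMP2-024 lymphoblastoid cells, 2500 cells/well. Concentration-response data were fitted to the Hill equation to give AC50.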
SMILES,Potency [1],Potency [2] [µM],Potency [3],Potency [4],outcome [5],Potency [6],outcome [7],outcome [8],Potency [9],Potency [10],Potency [11],Potency [12],Potency [13],Potency [14],Potency [15],Potency [16],Potency [17],Potency [18],Potency [19],Potency [20]
CCO[Si](CCCN)(OCC)OCC,> 92 µM,> 92,inactive,inactive,inactive,inactive,inactive,inactive,inactive,inactive,inactive,inactive,inactive,inactive,inactive,inactive,inactive,inactive,inactive,inactive
CCCCCCCCO,> 92 µM,> 92,inactive,inactive,inactive,inactive,inactive,inactive,inactive,inactive,inactive,inactive,inactive,inactive,inactive,inactive,inactive,inactive,inactive,inactive
CCC(O)OC(O)CC (stereo not drawn),> 92 µM,> 92,inactive,inactive,inactive,inactive,inactive,inactive,inactive,inactive,inactive,inactive,inactive,inactive,inactive,inactive,inactive,inactive,inactive,inactive
c1ccc2c(c1)c1cccc3ccc4cccc2c4c31,> 92 µM,> 92,inactive,inactive,inactive,inactive,inactive,inactive,inactive,inactive,inactive,inactive,inactive,inactive,inactive,inactive,inactive,inactive,inactive,inactive
Cc1cccc([N+](=O)[O-])c1C,> 92 µM,> 92,inactive,inactive,inactive,inactive,inactive,inactive,inactive,inactive,inactive,inactive,inactive,inactive,inactive,inactive,inactive,inactive,inactive,inactive
Cc1c(N=C=O)cccc1N=C=O,> 92 µM,> 92,inactive,inactive,inactive,inactive,inactive,inactive,inactive,inactive,inactive,inactive,inactive,inactive,inactive,inactive,inactive,inactive,inactive,inactive
COC(=O)c1ccc(C)cc1,> 92 µM,> 92,inactive,inactive,inactive,inactive,inactive,inactive,inactive,inactive,inactive,inactive,inactive,inactive,inactive,inactive,inactive,inactive,inactive,inactive
C=CCOC(=O)c1ccccc1C(=O)OCC=C,> 92 µM,> 92,inactive,inactive,inactive,inactive,inactive,inactive,inactive,inactive,inactive,inactive,inactive,inactive,inactive,inactive,inactive,inactive,inactive,inactive
C=CC(=O)OCCOCCOCCOCCOC(=O)C=C,24.8 µM (active) and 28.8 µM (active),> 92,20 µM (active),7.94 µM (active) and 12.6 µM (active),–,–,inactive,inactive,50.1 µM (active),31.6 µM (active),12.6 µM (active) and 31.6 µM (active),20 µM (active) and 25.1 µM (active),20 µM (active) and 25.1 µM (active),20 µM (active),20 µM (active),15.8 µM (active),12.6 µM (active),12.6 µM (active) and 15.8 µM (active),12.6 µM (active),12.6 µM (active) and 15.8 µM (active)
CN(C)C=O,> 92 µM,> 92,inactive,inactive,inactive,inactive,inactive,inactive,inactive,inactive,inactive,inactive,inactive,inactive,inactive,inactive,inactive,inactive,inactive,inactive
C1OCOCO1,> 92 µM,> 92,inactive,inactive,inactive,inactive,inactive,inactive,inactive,inactive,inactive,inactive,inactive,inactive,inactive,inactive,inactive,inactive,inactive,inactive
OCCNCCO,> 92 µM,> 92,inactive,inactive,inactive,inactive,inactive,inactive,inactive,inactive,inactive,inactive,inactive,inactive,inactive,inactive,inactive,inactive,inactive,inactive
CCCN(CCC)C(=O)SCC,> 92 µM,> 92,inactive,inactive,inactive,inactive,inactive,inactive,inactive,inactive,inactive,inactive,inactive,inactive,inactive,inactive,inactive,inactive,inactive,inactive
